About 13,000 (27%) of roughly 48,000 compounds showed an effect of 50% or more. Some of the results follow.
These compounds were tested on Wolbachia pipientis (assay: Anti-Wolbachia Cell-Based Screen). Conditions: 5 µM.
Type: functional
Set-up: scale not given: in the data most compounds retested in dose-response had high values

| SMILES | Percent Effect [%] |
| --- | --- |
| CCOc1ncccc1C(=O)N1CCCC(c2nccn2CCOC)C1 (stereo not drawn) | -5.342 |
| CCCNC(=O)c1ccc(S(=O)(=O)NCC2(O)CCCNC2)cc1 (stereo not drawn) | -4.599 |
| CN(C)C(=O)CN1CCC(c2cccc(Cc3ccc(F)cc3)n2)CC1 | 83.25 |
| CCN(C)C(=O)CN1CCC(c2cc(N3CCOCC3)nc(C)n2)CC1 | 11.68 |
| CC(C)(C)c1nc(CN(Cc2cccs2)C2CCS(=O)(=O)C2)no1 (stereo not drawn) | 9.766 |
| Cc1ccc(C)c2c(O)cc(CN[C@H]3CCCCNC3=O)nc12 | -6.417 |
| COCC(=O)N1CCCC(COc2ccccc2C)C1 (stereo not drawn) | -17.48 |
| CCc1c(C)nc2cc(C3CCN(Cc4ccccc4F)C3)nn2c1O (stereo not drawn) | -15.15 |
| CN(C)CC1COCCN1C(=O)c1ccccc1C(=O)c1ccccc1.O=CO (stereo not drawn) | -10.61 |
| CCN(C)C[C@@H]1CN(Cc2cccc(O)c2)C[C@@H]1CO | -2.333 |
| CN(C)CC(=O)N1Cc2nc(C(=O)NCc3ccncc3)oc2C1 | -11.57 |
| O=C(NCCCc1ccco1)c1ccc(N2CCOCC2)cc1 | -6.417 |
| O=C(c1cccn1Cc1cccs1)N1CCC(C(=O)N2CCCC2)CC1 | 86.86 |
| O=C(O)C(c1ccc2c(c1)OCO2)N1CCCCCC1 (stereo not drawn) | 23.77 |
| Cc1nn(C)c(Oc2cccc(F)c2)c1NC(=O)C1CCOCC1 | 12.99 |
| Cc1noc([C@]23COC[C@H]2CN(C(=O)Cc2ccsc2)C3)n1 | 110.7 |
| COc1cccc(-c2nc(CNCCCn3cccn3)cs2)c1 | 28.1 |
| CCc1ocnc1C(=O)N1CCC(C2CCN(c3ncccn3)CC2)C1 (stereo not drawn) | -3.497 |
| COc1ccc(F)cc1CN1CCN(Cc2nccn2C)C(C)C1 (stereo not drawn) | -0.7274 |
| NC(=O)CN1C(=O)CO[C@H]2CN(Cc3ccc(F)c(F)c3)C[C@H]21 | 0.7627 |
| COc1ccc(CNc2cnn(CC(F)F)c2)cc1 | 98.47 |
| COCCNc1nnc(-c2cnc(C)cn2)s1 | 149.1 |

| SMILES | Percent Effect [%] |
| --- | --- |
| O=C(c1cnc(Nc2ccccc2)nc1)N1CCC(O)(CO)CC1 | -9.694 |
| CCC1=N[C@@]2(CC[C@@H]3CN(Cc4cccc(Cl)c4)C[C@@H]32)C(=O)N1C.O=C(O)C(F)(F)F | 95.01 |
| CCN(CC1CCCO1)C(=O)Nc1cc(C(=O)OC)ccc1F (stereo not drawn) | -7.432 |
| O=C(CSc1ccccc1Cl)NS(=O)(=O)c1ccc2c(c1)OCCO2 | 0.8211 |
| CNc1cc(CCNC(=O)C2CCCC2)nc(-c2ccccn2)n1 | 117 |
| Cc1cc(C(=O)N(C)CC(F)(F)C(F)(F)F)ccc1-n1cncn1 | -4.765 |
| Cc1cnn(CC2CN(CC(=O)N(C)Cc3cccs3)CCO2)c1 (stereo not drawn) | -3.9 |
| CCOCCCn1c(NC(=O)c2ccnc(C)n2)nc2ccccc21 | 73.67 |
| CCc1nc2ccccc2c(=O)n1CC1(O)CCN(C(=O)C2CC2)CC1.Cl | 111.9 |
| O=C(NCCN1CCCCC1)c1nc2ccccc2c(=O)[nH]1 | 8.44 |
| O=C(O)C(F)(F)F.O=C(O)C(F)(F)F.c1cc(C2CC2)n2cnc(C3CN(Cc4ccncc4)CCO3)c2c1 (stereo not drawn) | 5.365 |
| CS(=O)(=O)CCCN(CCc1cccc(F)c1)C1CC1 | 89.73 |
| CN1CC[C@H](c2ccccc2)[C@@H]2[C@H]1CCCCN2C(=O)c1cnccn1 | -5.726 |
| CC(C)N(C)CC(=O)N(C)C(c1cccc(F)c1)c1ccccn1 (stereo not drawn) | 102.7 |
| Cc1cc(C)c(CNC(=O)NCCCNc2ccccn2)c(=O)[nH]1 | 5.95 |
| O=C(NCCn1cnc(C2CCCC2)cc1=O)NCc1cccs1 | 5.486 |
| CCC(C)NC(=O)c1ccc(CNC(=O)CC(C)(C)C)cc1 (stereo not drawn) | 3.529 |
| CCc1nc(CN2CCCN(C(=O)COC)CC2)cs1 | 6.894 |
| CCN1CCC(=O)N(C)Cc2cc(F)ccc21 | 110.2 |
| CNc1nc(C2CCCN2C(C)=O)nc2c1CCN(CC1CC1)C2 (stereo not drawn) | -2.53 |
| CSCCC(O)C(=O)N(C)Cc1cnn(-c2ccc(F)cc2)c1 (stereo not drawn) | 17.62 |
| CC(NCc1cnc(C2CCC2)s1)c1cccc(-n2ccnc2)c1 (stereo not drawn) | -10.94 |

| SMILES | Percent Effect [%] |
| --- | --- |
| Cc1cc(N2CCC(C(=O)O)(n3ccc(C(C)C)n3)CC2)nc(N)n1 | -20.6 |
| c1cncc(-c2ccc3c(c2)C2(CCNCC2)CC3)c1 | 1.24 |
| c1ccc(-c2nnc([C@H]3CCN(C4CCC4)C3)o2)cc1 | -5.137 |
| CCNC(=O)C(C)(C)NC(=O)NCc1cccc(Br)c1 | 5.794 |
| Cc1ncccc1C(=O)NCc1ccccc1CN(C)Cc1ccco1 | 15.52 |
| CCc1noc(CN(C)C(=O)COc2cccc(Cl)c2C)n1 | 4.111 |
| Cc1cc(C)c2c(N3CCC(O)(Cn4ccnc4)CC3)ncnc2n1 | 6.34 |
| CCc1nc(CNC(C)(CO)C2CCCCC2)no1 (stereo not drawn) | 105.4 |
| COCCn1ccc2cc(C(=O)N3CCN(S(C)(=O)=O)CC3)ccc21 | 125.8 |
| Cc1ccc(N2CCc3ncnc(C)c3CC2)nn1 | 98.11 |
| O=C(NCCOc1ncc(Cl)cc1Cl)c1ccncc1F | -4.331 |
| COc1cccc2c1OCC(C(=O)NCc1nc3c(s1)CCCC3)C2 (stereo not drawn) | -11.26 |
| CCN(Cc1nc(-c2ccco2)no1)Cc1cccc2c1OCO2 | -4.038 |
| Cc1ccc(N2CCCN(C(=O)C3CCCO3)CC2)nn1 (stereo not drawn) | 135.1 |
| O=C1N[C@@H]2CCN(C(=O)C3CCC3)[C@@H]2C(=O)N1c1ccc(F)cc1 | 10.21 |
| Cc1cc(C)n(CC2CCCN2C(=O)Cc2cn3ccccc3n2)n1 (stereo not drawn) | 13.26 |
| O=C1CC(NS(=O)(=O)c2ccccc2)CN1Cc1ccccc1 (stereo not drawn) | 4.424 |
| O=C1COc2ccccc2N1CCCn1cnnn1 | -11.05 |
| Cn1ccc(C(=O)NCc2cccc(Cn3ccnc3)c2)cc1=O | 0.02977 |
| CC1CN(c2ncnc3cccc(F)c23)CCO1 (stereo not drawn) | -3.165 |
| CCc1cc(N[C@H]2CCC[C@H]2CO)n2nccc2n1 | -20.55 |
| Cc1cc(C)n(C2CN(Cc3noc(-c4ccccc4)n3)C2)n1 | -5.64 |

| SMILES | Percent Effect [%] |
| --- | --- |
| O=C(Nc1cccnc1)Nc1ccn(CC(F)F)n1 | -6.683 |
| CS(=O)(=O)NC1CCCN(C(=O)NCc2cc[nH]n2)C1 (stereo not drawn) | -1.074 |
| COc1ccc(CN(C)C(=O)CCc2c(C)nc(C)[nH]c2=O)cc1OC | 10.21 |
| O=C(c1ccccc1-c1nnn[nH]1)N1CCOC(C(F)(F)F)C1 (stereo not drawn) | -13.17 |
| CN(CCO)C(=O)Nc1ccn(-c2cccc(C(F)(F)F)c2)n1 | -1.058 |
| Cc1nc(Nc2ccccn2)cc(C2CCCN2Cc2ncc[nH]2)n1 (stereo not drawn) | 129.4 |
| Cc1nc(C)n(CC2CCCN2CC(=O)NCc2ccco2)n1 (stereo not drawn) | -10.96 |
| CCS(=O)(=O)CC(=O)NC(c1ccccc1)C1CCCC1 (stereo not drawn) | 90.5 |
| CC(=O)c1cc2ncc(C(=O)NC3CC3)cc2[nH]1 | 127.3 |
| Cc1ccccc1CS(=O)(=O)c1nnc(N2CCOCC2)s1 | -8.396 |
| Clc1ccccc1C1(c2ccnc(CC3CC3)n2)CCNCC1 | 5.526 |
| Cn1ccnc1CN1CCCN(C(=O)c2ccc3[nH]nnc3c2)CC1 | 102.4 |
| CSc1ncccc1C(=O)N1CCC2(CC1)c1nc[nH]c1CCN2C | 9.792 |
| Cc1ccc(C(=O)NS(C)(=O)=O)cc1I | -7.571 |
| COc1ccccc1CN1CCCC(Cc2nccnc2N)C1 (stereo not drawn) | 104.1 |
| Fc1cnc(N2CCO[C@H]3[C@H](OCC4CCOCC4)CC[C@@H]32)nc1.O=C(O)C(F)(F)F | 113.1 |
| N#Cc1ccc(N2CCC3(CCC(=O)N3CCN3CCCC3)CC2)nc1.O=C(O)C(F)(F)F.O=C(O)C(F)(F)F | 111.3 |
| Cn1ccnc1CN1CCO[C@H]2C(CNC(=O)c3ccco3)CC[C@@H]21.O=C(O)C(F)(F)F (stereo partly drawn) | -4.038 |
| Cc1cc2n(n1)CC(CNCc1ccc(-n3cccn3)nc1)CN2 (stereo not drawn) | -3.824 |
| CNc1ncc(CN(C)Cc2cc3n(n2)CCNC3)cn1 | 11.28 |
| Cc1cc(-c2cncnc2)ccc1OCC(N)=O | -32.33 |
| CN(C)c1cc(CNC(=O)Nc2nncs2)ccn1 | 51.52 |

| SMILES | Percent Effect [%] |
| --- | --- |
| Cc1nnc(N2CC[C@@H](OCC3CC3)[C@@H](Cc3ccccc3)C2)s1.O=C(O)C(F)(F)F | 4.615 |
| Cc1cnn(CCNCc2nc(COc3ccc(F)cc3)no2)c1 | -9.095 |
| CSc1[nH]c(=O)c(C(=O)N2CCCC2C2CCCC2)cc1C#N (stereo not drawn) | 90.55 |
| CC1CN(C(=O)CN(Cc2ccccc2)C2CC2)CCO1 (stereo not drawn) | 126.4 |
| COc1ccccc1-n1cc(C(=O)NCCn2nc(C)nc2C)cn1 | 116.2 |
| O=C(c1cnccn1)N1CCCC(c2cccc(-n3ccnc3)n2)C1 (stereo not drawn) | 132.1 |
| CCN(Cc1cccc2c1OCO2)C(=O)NCc1ccccn1 | 102.4 |
| COc1cc(C(=O)N(CCC#N)Cc2ccccn2)cc(OC)c1C | 1.954 |
| Cc1ccsc1C(=O)N1CCc2ncc(CN(C)C)n2CC1.O=C(O)C(F)(F)F | -9.607 |
| NC(=O)c1cnn2c1NCC(CNCCCOc1ccccc1F)C2 (stereo not drawn) | -5.67 |
| CCc1ncnc(N(C)CC2CCCCO2)c1F (stereo not drawn) | 6.222 |
| Cc1nc(CN2CCCC(N(C)CCc3ccncc3)C2)no1 (stereo not drawn) | -4.077 |
| CS(=O)(=O)CC(=O)N(CCN1CCOCC1)Cc1ccco1 | -25.1 |
| COc1cccc(CNC(=O)Nc2ccc3[nH]nnc3c2)c1OC | -10.07 |
| Cc1nccc([C@H]2C[C@@H]3CCN(S(C)(=O)=O)C[C@H]3O2)n1 | 116.1 |
| Cc1ccc(C(=O)NCc2ccccc2S(=O)(=O)N(C)CCO)cc1F | -6.958 |
| Cc1nc(CN2CCCC(Nc3ncnc4c3CCC4)C2)no1 (stereo not drawn) | -2.2 |
| Cc1ccc(CN2CCN(C(=O)C3CCC3)[C@@H]3CS(=O)(=O)C[C@@H]32)cc1C | 4.312 |
| Cl.O=C(C1CC1)N1CCC2(CC1)CNc1ccc(F)cc12 | -2.948 |
| Cc1ccc(N2CCCC(N(C)Cc3nc(C)c(C)o3)C2)nn1 (stereo not drawn) | -10.05 |

From ChEMBL document CHEMBL3988442, “University of Dundee, Small-Polar-MMV Screening Library” (2021)
